Measurements: PubChem BioAssay AID493185 (National Center for Advancing Translational Sciences (NCATS), 2011)
A number with no mark means an inactive call. Calls come from the whole dose curve; as a rule, active = well fitted activation curve with a large enough effect; inconclusive = small, poorly fitted or top-dose-only effect; inactive = no such curve, though single readings can be large or run the other way.

Assay: Counterscreen for Identifying a Potential Treatment of Ataxia-Telangiectasia: Hit Validation; note: 0% is about no effect
Conditions: cell-free AlphaLISA/AlphaScreen artifact counterscreen, PBS only, no cells; series mostly up to 76.9 µM; activation: at the top concentration
Summary of the method: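 Cell-free AlphaLISA counterscreen: compounds (up to 76.7 uM final) in PBS with detection mix of anti-pKAP1 and anti-KAP1 antibodies on donor/acceptor beads plus lysis buffer, incubated 6 hr at 25C before AlphaScreen read.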

Row | Structure (SMILES) | activation [%]
1 | COc1cccc(CN2CCN(Cc3cc(OC)c(OC)cc3OC)CC2)c1 | -0.752
2 | O=C1CN(C(=O)NCC(=O)N[C@H](C(=O)O)c2ccccc2)c2ccccc2N1 | 9.02
3 | COc1ccc(C(=O)N2CCCC2(C#N)c2ccccc2)cc1[N+](=O)[O-] (configuration not stated) | -8.2
4 | Cc1ccc(NC(=O)NC(=O)N(C(C)C)S(C)(=O)=O)nc1 | 3.76
5 | Nc1ccc2ncccc2c1 | 9.02
6 | Cc1nc2sc(C(N)=O)c(N)c2c2c1CCCC2 | 29.3
7 | COC(=O)Cn1ccc2cc(S(=O)(=O)N3CCCCC3)ccc21 | -16.9
8 | CCOC(=O)c1cccc(N2C(=O)C3C4C=CC(CC4)C3C2=O)c1 (configuration not stated) | 37.7
9 | CCC(Oc1ccccc1)C(=O)N(C)CC(=O)N(CC(C)C)c1c(N)n(CC(C)C)c(=O)[nH]c1=O (configuration not stated) | 12.8
10 | CN1C[C@@H]2C(c3ccccc3)C3(c4ccccc4)CC2(C3)[C@H]1c1ccccc1 (some centres not stated) | -6.92
11 | O=C(CCC(=O)c1ccc(F)cc1)Nc1cccc(Br)c1 | -0.752
12 | Cc1ccc(C)c(-n2c(SCC(=O)NC(C(=O)O)C(C)C)nnc2-c2cccc(Cl)c2)c1 (configuration not stated) | 11.5
13 | CN(C)S(=O)(=O)c1cccc(C(=O)N=C2N=C3C=CC(Cl)=CN3Cc3ccccc32)c1 | 8.46
14 | CC(C)(C)n1nc2c(c1NC(=O)C1CC(=O)N(c3ccc(Cl)cc3)C1)CS(=O)(=O)C2 (configuration not stated) | -0.82
15 | COc1ccc(CNC(=O)CN2C(=O)CSc3ccc(S(=O)(=O)N4CCOCC4)cc32)c(OC)c1 | -11.3
16 | CCOc1ccc(NC2=CC(=O)CCC2)cc1 | -2.46
17 | OC(COC(c1ccc(F)cc1)c1ccc(F)cc1)CN1CCCC1 (configuration not stated) | 13.1
